Laboratory results: PubChem BioAssay AID1159580 (chemical genetic matrix, 2015)
Values joined by “and” are separate entries in the source; they are usually repeats but may differ in a detail not shown here. Equal entries are not always repeated. In all, about 5,500 compounds went through this assay and about 2,000 (36%) were called active. About 18% were inconclusive and are not listed. Cut-off read from the data, not from the text of the source: active = normalized growth mostly below about 0.91 (no sharp cut-off); inconclusive = no clear call, values can overlap the other calls; inactive = mostly above about 0.92. This is one part of the list.

Test: chemical genetic growth profiling, strain panel (AID 1159580);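 note: tested at 20 µM; growth read once vehicle control cultures reached saturation at 30 °C; 1 = growth at the plate median or of vehicle wells; lower values mean less growth of the strain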
Conditions: S. cerevisiae deletion strains, growth OD

Measured: normalized growth

COc1ccccc1OCC(O)COC(N)=O (stereo not drawn)
inactive: locus YAL013W, strain DEP1, hits give low values 0.997 | locus YAL021C, strain ccr4, hits give low values 0.991 | locus YAL026C, strain drs2, hits give low values 0.99 | locus YAL030W, strain snc1, hits give low values 0.996 | locus YBL061C, strain skt5, hits give low values 0.989 | locus YBR009C, strain hhf1, hits give low values 0.97 | locus YBR021W, strain FUR4, hits give low values 1.02 | locus YBR023C, strain chs3, hits give low values 0.966 | locus YBR171W, strain sec66, hits give low values 0.981 | locus YBR229C, strain ROT2, hits give low values 1 | locus YBR231C, strain swc5, hits give low values 0.992 | locus YBR279W, strain paf1, hits give low values 0.976 | locus YCL011C, strain gbp2, hits give low values 0.979 | locus YCL016C, strain dcc1, hits give low values 0.962 | locus YCL029C, strain bik1, hits give low values 0.997 | locus YCL061C, strain MRC1, hits give low values 0.973 | locus YCL069W, strain vba3, hits give low values 0.996 | locus YCR088W, strain abp1, hits give low values 0.985 | locus YDL005C, strain med2, hits give low values 0.987 | locus YDL035C, strain GPR1, hits give low values 1 | locus YDL040C, strain nat1, hits give low values 0.992 | locus YDL074C, strain BRE1, hits give low values 0.995 | locus YDL101C, strain DUN1, hits give low values 0.997 | locus YDL134C, strain PPH21, hits give low values 1.01 | locus YDL185W, strain tfp1, hits give low values 0.957 | locus YDL192W, strain arf1, hits give low values 0.977 | locus YDR001C, strain nth1, hits give low values 0.991 | locus YDR069C, strain doa4, hits give low values 0.996 | locus YDR101C, strain arx1, hits give low values 1.04 | locus YDR137W, strain rgp1, hits give low values 0.965 | locus YDR159W, strain sac3, hits give low values 1.01 | locus YDR162C, strain NBP2, hits give low values 1 | locus YDR195W, strain ref2 1.01 | locus YDR297W, strain sur2, hits give low values 0.996 | locus YDR318W, strain mcm21, hits give low values 0.993 | locus YDR334W, strain swr1, hits give low values 0.978 | locus YDR335W, strain msn5, hits give low values 0.993 | locus YDR388W, hits give low values 1 | locus YDR392W, strain spt3, hits give low values 0.918 | locus YDR502C, strain sam2, hits give low values 0.997 | locus YEL003W, strain gim4, hits give low values 1 | locus YEL037C, strain rad23, hits give low values 0.985 | locus YEL061C, strain CIN8 (second series), hits give low values 0.984 | locus YEL061C, strain CIN8, hits give low values 0.98 | locus YER015W, strain faa2, hits give low values 0.974 | locus YER016W, strain bim1, hits give low values 1.02 | locus YER110C, hits give low values 0.983 | locus YER111C, strain swi4, hits give low values 0.981 | locus YER155C, strain BEM2 (second series), hits give low values 1 | locus YER155C, strain BEM2, hits give low values 0.993 | locus YER167W, strain BCK2, hits give low values 0.99 | locus YFR010W, strain ubp6, hits give low values 0.987 | locus YGL078C, strain dbp3, hits give low values 0.984 | locus YGL086W, strain mad1, hits give low values 1.02 | locus YGL167C, strain pmr1, hits give low values 0.983 | locus YGL173C, strain kem1, hits give low values 0.992 | locus YGL227W, strain vid30, hits give low values 0.988 | locus YGL240W, strain doc1, hits give low values 1.02 | locus YGL248W, strain PDE1, hits give low values 0.999 | locus YGL253W, strain hxk2, hits give low values 0.985 | locus YGR078C, strain PAC10, hits give low values 1 | locus YGR135W, strain pre9, hits give low values 0.961 | locus YGR229C, strain SMI1, hits give low values 1 | locus YGR252W, strain gcn5, hits give low values 0.988 | locus YHR013C, strain ard1, hits give low values 0.952 | locus YHR027C, strain rpn1, hits give low values 1 | locus YHR030C, strain SLT2, hits give low values 0.996 and 1.06 | locus YHR079C, strain IRE1 (second series), hits give low values 0.991 | locus YHR079C, strain IRE1, hits give low values 1.05 | locus YHR094C, strain hxt1, hits give low values 1 | locus YHR129C, strain ARP1, hits give low values 1 | locus YHR142W, strain chs7, hits give low values 0.965 | locus YHR200W, strain rpn10, hits give low values 0.985 | locus YIL066C, strain RNR3, hits give low values 1 | locus YIL073C, strain SPO22, hits give low values 0.94 | locus YIL125W, strain kgd1, hits give low values 0.999 | locus YIR030C, strain dcg1, hits give low values 0.985 | locus YJL092W, strain hpr5, hits give low values 0.984 | locus YJL095W, strain BCK1 (second series), hits give low values 0.991 | locus YJL095W, strain BCK1, hits give low values 0.991 and 1.03 | locus YJL115W, strain asf1, hits give low values 0.975 | locus YJL129C, strain trk1, hits give low values 0.972 | locus YJL134W, strain LCB3, hits give low values 0.99 | locus YJL154C, strain vps35, hits give low values 0.992 | locus YJL164C, strain tpk1, hits give low values 0.97 | locus YJL166W, strain qcr8, hits give low values 0.96 | locus YJL168C, strain set2, hits give low values 1 | locus YJL187C, strain SWE1 (second series), hits give low values 1 | locus YJL187C, strain SWE1, hits give low values 0.99 | locus YJR043C, strain POL32, hits give low values 1.02 | locus YJR066W, strain TOR1, hits give low values 0.984 | locus YKL009W, strain mrt4, hits give low values 0.973 | locus YKL068W, hits give low values 0.989 | locus YKL085W, strain MDH1 (second series), hits give low values 0.982 | locus YKL085W, strain MDH1, hits give low values 0.982 | locus YKL160W, strain elf1, hits give low values 0.965 | locus YKL190W, strain CNB1, hits give low values 0.976 | locus YKR001C, strain vps1, hits give low values 1 | locus YKR026C, strain gcn3, hits give low values 0.992 | locus YKR091W, strain srl3, hits give low values 0.981 | locus YLL001W, strain dnm1, hits give low values 0.968 | locus YLL026W, hits give low values 0.995 | locus YLL041C, strain sdh2, hits give low values 0.998 | locus YLR027C, strain aat2, hits give low values 0.997 | locus YLR039C, strain RIC1, hits give low values 0.941 | locus YLR058C, strain SHM2, hits give low values 0.999 | locus YLR102C, strain apc9, hits give low values 0.991 | locus YLR113W, strain HOG1, hits give low values 1.02 | locus YLR221C, strain rsa3, hits give low values 0.965 | locus YLR258W, strain gsy2, hits give low values 0.974 | locus YLR262C, strain YPT6 (second series), hits give low values 0.966 | locus YLR262C, strain YPT6, hits give low values 0.985 | locus YLR268W, strain sec22, hits give low values 0.99 | locus YLR320W, strain mms22, hits give low values 0.964 | locus YLR330W, strain CHS5, hits give low values 0.991 | locus YLR342W, strain FKS1 (second series), hits give low values 1.01 | locus YLR342W, strain FKS1, hits give low values 0.981 | locus YLR357W, strain rsc2, hits give low values 0.963 | locus YLR370C, strain arc18, hits give low values 0.987 | locus YLR371W, strain rom2, hits give low values 1 | locus YLR384C, strain iki3, hits give low values 0.979 | locus YLR418C, strain cdc73, hits give low values 0.988 | locus YML016C, strain PPZ1, hits give low values 1 | locus YML032C, strain rad52, hits give low values 1 | locus YML120C, strain ndi1, hits give low values 0.958 | locus YML124C, strain tub3, hits give low values 0.988 | locus YMR058W, strain fet3, hits give low values 0.991 | locus YMR078C, strain ctf18, hits give low values 0.986 | locus YMR125W, strain sto1, hits give low values 0.971 | locus YMR129W, hits give low values 0.988 | locus YMR205C, strain PFK2, hits give low values 0.964 | locus YMR223W, strain ubp8, hits give low values 0.964 | locus YMR231W, strain pep5, hits give low values 0.983 | locus YMR307W, strain GAS1, hits give low values 1.02 | locus YNL067W, strain RPL9B, hits give low values 0.986 | locus YNL071W, strain lat1, hits give low values 0.982 | locus YNL128W, strain TEP1, hits give low values 0.977 | locus YNL153C, strain GIM3, hits give low values 1.01 | locus YNL183C, strain NPR1, hits give low values 0.976 | locus YNL209W, strain ssb2, hits give low values 0.984 | locus YNL233W, strain BNI4, hits give low values 0.995 | locus YNL248C, strain rpa49, hits give low values 0.985 | locus YNL250W, strain rad50, hits give low values 0.967 | locus YNL271C, strain bni1, hits give low values 0.977 | locus YNL298W, strain CLA4, hits give low values 0.99 | locus YNL307C, strain MCK1, hits give low values 0.999 | locus YNL322C, strain KRE1 (second series), hits give low values 0.987 | locus YNL322C, strain KRE1, hits give low values 0.997 | locus YNR049C, strain mso1, hits give low values 0.99 | locus YNR052C, strain pop2, hits give low values 0.992 | locus YOL006C, strain TOP1, hits give low values 1.01 | locus YOL012C, strain htz1 0.742 | locus YOL147C, strain pex11, hits give low values 0.987 | locus YOR001W, strain rrp6, hits give low values 1.01 | locus YOR061W, strain CKA2, hits give low values 1 | locus YOR069W, strain VPS5, hits give low values 0.992 | locus YOR070C, strain gyp1, hits give low values 0.988 | locus YOR080W, strain dia2, hits give low values 0.987 | locus YOR083W, strain WHI5, hits give low values 0.954 | locus YOR106W, strain vam3, hits give low values 0.955 | locus YOR136W, strain idh2, hits give low values 0.989 | locus YOR144C, strain elg1, hits give low values 0.997 | locus YOR184W, strain ser1, hits give low values 0.989 | locus YOR231W, strain MKK1, hits give low values 1.04 | locus YOR265W, strain rbl2, hits give low values 0.992 | locus YOR270C, strain vph1, hits give low values 0.972 | locus YOR290C, strain snf2, hits give low values 0.886 | locus YOR316C, strain cot1, hits give low values 0.984 | locus YPL051W, strain arl3, hits give low values 1.01 | locus YPL078C, strain atp4, hits give low values 0.97 | locus YPL106C, strain sse1, hits give low values 0.978 | locus YPL240C, strain hsp82, hits give low values 0.996 | locus YPL256C, strain CLN2, hits give low values 1.06 | locus YPR119W, strain clb2, hits give low values 0.991 | locus YPR141C, strain kar3, hits give low values 0.966 | locus YPR163C, strain tif3, hits give low values 0.988 | locus YPR167C, strain met16, hits give low values 0.995 | strain wtn01, hits give low values 0.991
